# Experimental data from PubChem BioAssay (EPA / NIEHS).
# Inconclusive results are not listed. The source made the active and inactive calls. How the source made its calls, unless noted: active means hit-call score of the fitted dose curve at least 0.9, where 1 is the maximum; inactive means score below 0.9.
# Key:
# [1] = CCTE_Padilla_ZF_Score.General: CCTE's 144 Hour Post-fertilization zebrafish Assay Score for General Malformation, Padilla Lab (AID 2284411)
# Method in brief: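 Malformation, death and hatching were scored at 6 dpf by two blinded observers under a stereo microscope. Embryos were dosed singly from 6-8 hpf in sealed plates of 10% Hanks' at 26C and rinsed on 5 dpf; DMSO baseline.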
# [2] = tested on: SRY-box transcription factor 2 (SOX2) Protein Expression, Deisenroth Lab, SOX2 (gene 6657); test: CCTE_Deisenroth_DEVTOX-GLR_legacy_Sox2: (Legacy) CCTE's DevTox GLR-Endo Assay Evaluation of SRY-box transcription factor 2 (SOX2) Protein Expression, Deisenroth Lab (AID 2284346)
# Method in brief: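 Read-out: fraction of Sox2+ cells by high-content fluorescence imaging of fixed RUES2-GLR cells after 48 h differentiation with two 24 h-spaced exposures. Positivity cutoff 5x BMAD above endoderm control median; 0.2% DMSO median subtracted.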
# [3] = tested on: SRY-box transcription factor 2 (SOX2) Protein Expression, Deisenroth Lab, SOX2 (gene 6657); test: CCTE_Deisenroth_DEVTOX-GLR_Endo_SOX2: CCTE's DevTox GLR-Endo Assay Evaluation of SRY-box transcription factor 2 (SOX2) Protein Expression, Deisenroth Lab (AID 2284412; active means hit-call score of the fitted dose curve at least 0.9, where 1 is the maximum)
# Method in brief: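 Endpoint is percent SOX2-positive cells (SOX2+ count/total cells) minus 0.2% DMSO control, from high-content imaging of fixed, nuclear-stained RUES2-GLR cells. Dosing twice at 24 h intervals over 48 h differentiation, 1 nM–200 uM in 10 points.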
# [4] = tested on: SRY-box transcription factor 17 (SOX17) Protein Expression, Deisenroth Lab, SOX17 (gene 64321); test: CCTE_Deisenroth_DEVTOX-GLR_Endo_SOX17: CCTE's DevTox GLR-Endo Assay Evaluation of SRY-box transcription factor 17 (SOX17) Protein Expression, Deisenroth Lab (AID 2284413)
# Method in brief: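 Human RUES2-GLR cells carrying an inducible fluorescent reporter are differentiated in defined media for 48 h and dosed twice, 24 h apart. After fixation and nuclear staining, imaging yields SOX17+ cell percentage relative to 0.2% DMSO-treated differentiated cells.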
# [5] = CCTE_Padilla_ZF_Score.Craniofacial: CCTE's 144 Hour Post-fertilization zebrafish Assay Score for Craniofacial Malformation, Padilla Lab (AID 2284405)
# Description: CCTE_Padilla_ZF_Phenotype_Score is a whole embryo, multiplexed assay using zebrafish ova exposed for 144 hours post fertilization on a 96-well plate.CCTE_Padilla_ZF_Score.Craniofacial is one of one assay component(s) measured or calculated from the CCTE_Padilla_ZF_Phenotype_Score assay. It is designed to make measurements of zebrafish development as detected with brightfield microscopy of developing zebrafish embryos.Data from the assay component CCTE_Padilla_ZF_Score.Craniofacial was analyzed into 1 assay endpoints. This assay endpoint, CCTE_Padilla_ZF_Score.Craniofacial, was analyzed in the positive analysis fitting direction relative to DMSO as the negative control and baseline of activity. Using a type of viability reporter, gain-of-signal activity can be used to understand changes in developmentals as they relate to the whole embryo. To generalize the intended target to other relatable targets, this assay endpoint is annotated to the zebrafish development intended target family, where the subfamily is craniofacial morphogenesis.
# Zebrafish husbandry: Wild type adult zebrafish (Danio rerio; undefined outbred stock obtained from Aquatic Research Organisms, Hampton, NH, 03842) were housed in an AAALAC-approved animal facility at 28C with a 14:10 h light: dark cycle (lights on at 08:30 h). Adult fish (2-3 females per male; density = 15-20 adults per tank) were kept in one of several 9-liter (L) flow-through colony tanks (Aquaneering Inc., San Diego, CA). All adults in a colony tank were placed in a 2 L (static) breeding tank (Aquatic Habitats, Apopka, FL) one hour prior to light onset. Typically, adults from two to three colony tanks were mated on the same day. Two hours after light onset the adults were returned to the colony tank. All embryos were gathered from each breeder tank, pooled, and placed in a 28C water bath for 2 h, followed by two washes with 0.06% bleach (v/v) in 10% Hanks' Balanced Salt Solution (13.7 mM NaCl 0.54 mM KCl, 25 uM Na2HPO4, 130 uM CaCl2 100 um MgSO4 and 420 um NaHCO3,), hereafter referred to as Hanks' solution, for 5 min in order to remove any residual bacteria or fungi. Immediately following washing, the embryos were examined, and healthy embryos were separated from dead or unfertilized eggs and moved into fresh Hanks'. Chemical exposures: Zebrafish embryos were exposed in 96-well plates. Between 6- and 8-hours post fertilization (hpf), healthy embryos (with chorions) were transferred, one embryo per well, into 96 well (0.5 mL) microtiter plates (Cell Culture-Treated, Flat-Bottom Microplate 96 well [Corning Costar, Kennebunk, ME; Cat 09-761-145]) filled with 200 uL of Hanks' solution. A random number generator was used to assign the order in which the rows of embryos were plated in 96 well plates each week. […]
# [6] = CCTE_Padilla_ZF_Score.Edema: CCTE's 144 Hour Post-fertilization zebrafish Assay Score for Edema Malformation, Padilla Lab (AID 2284406)
# Method in brief: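 Edema scored at 6 dpf by two blinded observers under a stereo microscope, in single outbred wild-type larvae exposed from 6-8 hpf in sealed wells (Hanks', 26C, 14:10 h light) and chemical-free after a 5 dpf rinse.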
# [7] = CCTE_Padilla_ZF_Score.Spine: CCTE's 144 Hour Post-fertilization zebrafish Assay Score for Spine Malformation, Padilla Lab (AID 2284407)
# Method in brief: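 Spine malformation scored at 6 dpf by two independent blinded observers under stereomicroscope, after static sealed exposure from 6–8 hpf at 26C in Hanks' solution with rinse on 5 dpf. Positive-direction fit against DMSO control.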
# [8] = CCTE_Padilla_ZF_Score.Swim_bladder: CCTE's 144 Hour Post-fertilization zebrafish Assay Score for Swim Bladder Malformation, Padilla Lab (AID 2284408)
# Method in brief: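 Swim bladder inflation scored at 6 dpf by two blinded observers under a stereo microscope. Exposure ran from 6–8 hpf in sealed wells of 10% Hanks' at 26C, with rinsing at 5 dpf; DMSO served as baseline.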
# [9] = CCTE_Padilla_ZF_Score.Position: CCTE's 144 Hour Post-fertilization zebrafish Assay Score for Position, Padilla Lab (AID 2284409)
# Method in brief: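 Wild-type zebrafish embryos (with chorions) exposed singly from 6–8 hpf in sealed wells of Hanks' solution at 26C, rinsed at 5 dpf. At 6 dpf, blinded assessors scored abnormal water-column position by brightfield stereomicroscopy, relative to DMSO.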
# [10] = CCTE_Padilla_ZF_Score.Living: CCTE's 144 Hour Post-fertilization zebrafish Assay Score for Viability, Padilla Lab (AID 2284410);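 further: larval death at 6 dpf judged by absent heartbeat or coagulation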
# Method in brief: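 Mortality at 6 dpf, judged as absent heartbeat or coagulation by two blinded observers, after sealed static exposure beginning at 6–8 hpf at 26C. Larvae were rinsed free of chemical at 5 dpf, and activity was fitted relative to DMSO.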
compound,measurement,setting,value
Oc1c(Br)cc(Br)cc1Br,AC50,[1],2.31 µM (active)
CCCCCCCCCCBr,outcome,[1],inactive
CCOC(=O)C(SP(=S)(OC)OC)c1ccccc1 (stereo not given),AC50,[1],8.89 µM (active)
O=C1C=CC(=O)c2ccccc21,outcome,[1],inactive
NC(=O)c1ccc(N)nc1,AC50,[2],52.9 µM (active)
same,AC50,[3],71.1 µM (active)
same,AC50,[4],21 µM (active)
C=CCOC(F)(C(F)(F)F)C(F)(F)F,outcome,[5],inactive
same,outcome,[6],inactive
same,outcome,[7],inactive
same,outcome,[8],inactive
same,outcome,[9],inactive
same,outcome,[10],inactive
same,outcome,[1],inactive
COC(F)(C(F)(F)C(F)(F)F)C(F)(C(F)(F)F)C(F)(F)F (stereo not given),outcome,[5],inactive
same,outcome,[6],inactive
same,outcome,[7],inactive
same,outcome,[8],inactive
same,outcome,[9],inactive
same,outcome,[10],inactive
same,outcome,[1],inactive
CCCCCCCCCCCCN(C)C,outcome,[1],inactive
Cc1cccc(OP(=O)(Oc2cccc(C)c2)Oc2cccc(C)c2)c1,outcome,[1],inactive
CC(F)(F)CC(F)(F)F,outcome,[5],inactive
same,outcome,[6],inactive
same,outcome,[7],inactive
same,outcome,[8],inactive
same,outcome,[9],inactive
same,outcome,[10],inactive
same,outcome,[1],inactive
O=S(=O)(c1ccc(Cl)cc1)c1cc(Cl)c(Cl)cc1Cl,AC50,[1],27.5 µM (active)
O=S(=O)(F)C(F)(F)C(F)(F)C(F)(F)C(F)(F)F,outcome,[5],inactive
same,outcome,[6],inactive
same,outcome,[7],inactive
same,outcome,[8],inactive
same,outcome,[9],inactive
same,outcome,[10],inactive
same,outcome,[1],inactive
OC(Cc1ccccc1Cl)(Cn1cncn1)C1(Cl)CC1 (stereo not given),outcome,[1],inactive
CCN(CC)C(=O)C(Cl)=C(C)OP(=O)(OC)OC,outcome,[1],inactive
CC(C=O)Cc1ccc2c(c1)OCO2 (stereo not given),outcome,[1],inactive
Cc1ccccc1OP(=O)(Oc1ccccc1)Oc1ccccc1,AC50,[1],2.78 µM (active)
Nc1c(Oc2ccccc2)cc(O)c2c1C(=O)c1ccccc1C2=O,AC50,[1],14 µM (active)
Cc1ccc2nc3sc(=O)sc3nc2c1,AC50,[1],0.563 µM (active)
CCOP(=O)(OCC)SCCSCC,outcome,[1],inactive
